Source: PubChem BioAssay (National Center for Advancing Translational Sciences (NCATS))
Most compounds without a hit are left out; they make up all but 11% or so of the library.
HPGD block = qHTS Assay for Inhibitors of HPGD (15-Hydroxyprostaglandin Dehydrogenase); 15-hydroxyprostaglandin dehydrogenase [NAD(+)] (Homo sapiens), P15428; purified HPGD, NADH fluorescence kinetic, PGE2 substrate; Potency, µM, without a hit: top-dose activity change, negative = inhibition, hits mostly inhibitors; 150,000 compounds, 4.3% hits; further: potency means the concentration at half of the fitted maximal effect
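NADH formation kinetics: reaction with 30 uM PGE2 and 1 mM NAD+ (final), 20 nM enzyme, Tris-HCl pH 8 with Tween 20, after 15 min compound preincubation at room temperature. Fluorescence change, last versus first of five reads.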
ALDH1A1 block = qHTS Assay for Inhibitors of Aldehyde Dehydrogenase 1 (ALDH1A1) | Aldehyde dehydrogenase 1A1 (Homo sapiens), P00352 | Purified ALDH1A1, NADH fluorescence, propionaldehyde substrate | Potency, µM (top dose mostly 75.3 µM), inactives show at the highest dose activity, negative = inhibition, usual class: inhibitors | 220,000 compounds, 7.3% hits | AID 1030, 2008;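 further: potency means the concentration at half of the fitted maximal effect; plate controls were no enzyme wells and a reference inhibitor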
PNC inhibitor = High Content Assay for Compounds that inhibit the Assembly of the Perinucleolar Compartment. AID 2417, 2010. activity change (PNC), negative = inhibition, % at 10 µM. 140,000 compounds, 3.1% hits. PC3M PTB-GFP, PNC prevalence imaging, 16 h; stronger effect = lower value;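 active means readout at or below -70, meaning at least 70% loss of cells showing the perinucleolar compartment, a nuclear body marking cancer cells; inconclusive means readout between -30 and a set limit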;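 further: plate controls were DMSO wells for no effect and camptothecin positive control wells for full effect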
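Compounds are pinned in duplicate onto adhered PC3M cells stably expressing GFP-tagged PTB and incubated 16 h at 37 C. Cells are then fixed, nuclei stained with Hoechst, and PNC-positive cells counted.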
JMJD2E inh = qHTS Assay for Inhibitors of Human Jumonji Domain Containing 2E (JMJD2E). Lysine-specific demethylase 4E (Homo sapiens), B2RXH2. JMJD2E catalytic domain, FDH-coupled NADH fluorescence (FDH is formaldehyde dehydrogenase). Potency, µM (doses to about 57.1 µM), for the others: at the top dose activity change, negative = inhibition, actives largely listed as inhibitors. 230,000 compounds, 1.6% hits;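 further: potency means the concentration at half of the fitted maximal effect; 0% = wells with enzyme and -100% = buffer wells without enzyme; nearly all actives have a fitted effect of over 50% in size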
Target sequence (B2RXH2 1-337 limits assumed): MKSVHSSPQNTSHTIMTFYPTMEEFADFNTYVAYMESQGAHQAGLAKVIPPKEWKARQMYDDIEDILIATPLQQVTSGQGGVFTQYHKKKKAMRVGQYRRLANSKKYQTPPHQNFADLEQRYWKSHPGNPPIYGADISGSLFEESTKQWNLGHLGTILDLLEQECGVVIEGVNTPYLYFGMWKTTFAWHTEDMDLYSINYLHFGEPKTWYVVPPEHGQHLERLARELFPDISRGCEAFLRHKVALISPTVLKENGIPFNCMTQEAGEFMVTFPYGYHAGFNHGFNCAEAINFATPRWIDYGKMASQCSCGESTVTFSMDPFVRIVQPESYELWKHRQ
* marks the source's active call; other numbers are inactive results; u = inconclusive; x = not tested or not shown; [ ] = another dose, or the depositor's remark. Unless noted, the call rests on the fitted dose curve; in most records, active means well fitted inhibition curve with a large enough effect (not every such curve was filed as active); inconclusive means small, poorly fitted or top-dose-only effect, or another doubt; inactive means no such curve, though single readings can be large or run the other way. Unless noted, on the % scale 0 is the no-effect control and ±100 the full control effect.

SMILES	HPGD block	ALDH1A1 block	PNC inhibitor	JMJD2E inh
COc1ccc2oc(=O)c(C(=O)C[n+]3cccc(C)c3)cc2c1	x	14µM*	x	1%
COc1cc(S(=O)(=O)N(Cc2ccc(C)cc2)C2CCCCC2)ccc1-n1cnnn1	-10%	u	19	-7%
COc1ccc(-c2nc(N)c3ncn([C@H]4O[C@@H](CO)[C@@H](O)[C@@H]4O)c3n2)cc1	-4%	11%[13.5 µM]	x	x
O=[N+]([O-])O[C@H]1CO[C@H]2[C@@H]1OC[C@H]2O	-3%	9%	x	x
O=C1c2ccccc2C(=O)N1c1ncn[nH]1	x	17%	x	1%
CC(C)NS(=O)(=O)c1ccc(CCC(=O)NCc2cccnc2)cc1	6%	9%	0	4%
CCC1CCCCN1C(=O)CSc1nnc(CNC(=O)COc2ccc(Cl)cc2)o1 (stereo not given)	-11%	7.1µM*	-15	0%
O=C(NNc1cc(Cl)ccc1Cl)c1cccs1	x	1.9µM*	x	-6%
O=C(NCc1ccccc1)C1CCN(S(=O)(=O)c2cc([N+](=O)[O-])ccc2Cl)CC1	-10%	25µM*	-12	-15%
COc1cc(-c2nc(S(=O)(=O)c3ccc(C)cc3)c(N3CCOCC3)o2)cc(OC)c1OC	-12%	1.1µM*	u	-28%
CCCc1cc(=O)[nH]c(SCC(=O)NCCC2=CCCCC2)n1	x	-7%	x	5%
C=CCNC(=O)CNS(=O)(=O)c1ccc(F)cc1	32µM*	u	53	13%
C=CCn1c(=NC(=O)c2ccccc2[N+](=O)[O-])sc2cc(S(C)(=O)=O)ccc21	0%	8%	u	1%
CCN(CC(=O)Nc1sc2c(c1C#N)CCC(C)C2)Cc1nc2ccccc2c(=O)[nH]1 (stereo not given)	x	25µM*	x	-3%
CCC1CCCCN1S(=O)(=O)c1ccc(NC(=O)CSc2ncccc2C(=O)O)cc1 (stereo not given)	14µM*	u	-2	3%
CCOC(=O)C1=C(C)NC(=S)NC1/C=C/c1ccccc1 (stereo not given)	-14%	0%	-100*	-1%
CC1(CO)COC(c2ccccc2)=N1 (stereo not given)	x	x	x	5%
N=S(=O)(O)Cc1noc2ccccc12	-16%	-3%	x	0%
CCOC(=O)c1ccc(-n2c(C)nc3c(cnn3-c3ccc(Cl)cc3)c2=O)cc1	0%	-1%	-3	-7%
COc1ccc(CNc2nc(-c3ccccc3)nn2C(=O)c2cccs2)cc1	-29%	25µM*	29	u
CCOC(=O)C(C)Oc1cccc2c(=O)n(CC(=O)N3CCCc4ccccc43)ccc12 (stereo not given)	u	20µM*	6	3%
CC(C)(C)c1ccc(/C=N/NC(=S)Nc2cccnc2)cc1	x	-5%	x	-10%
O=S(=O)(NC1CCCC1)c1ccc(S(=O)(=O)NC2CCCC2)cc1	-12%	-7%	u	u
COc1ccc(C2C(C(=O)Nc3ccccc3OC)=C(C)Nc3ncnn32)cc1 (stereo not given)	-10%	14µM*	35	6%
CC(=O)c1ccc(-c2c(C)cc3oc(=O)cc(-c4ccccc4)c3c2C)cc1	u	-15%	x	x
SMILES	HPGD block	ALDH1A1 block	PNC inhibitor	JMJD2E inh
O=C(c1cc2ncc(Br)cn2n1)N1CCOCC1	22µM*	3%	-5	-8%
Cc1cc(-c2nnc(-c3ccccc3)c(-c3ccccc3)n2)c(C)o1	u	6.3µM*	-4	-3%
Cn1c(NCCCO)nc2c(c1=O)C1(CCCCC1)Cc1ccccc1-2	u	u	3	u
Cc1ccc(NC(=O)c2cccc(OCc3c(C)noc3C)c2)cc1S(=O)(=O)Nc1ccccc1Cl	u	-5%	u	u
Cc1cccc(C)c1Nc1nnc(SCc2cc([N+](=O)[O-])cc3c2OCOC3)s1	11µM*	22µM*	-1	-8%
COc1ccc(C(=O)/C=C/c2ccccc2)cc1	-8%	18µM*	x	-2%
CCOC(=O)/C(C#N)=C/c1ccc(OCC(=O)Nc2ccc(OC)cc2)c(OC)c1	-31%	5µM*	-8	-13%
CC[C@]1(O)C[C@@H]2CN(CCc3c([nH]c4ccccc34)[C@](C(=O)OC)(c3cc4c(cc3OC)N(C=O)[C@H]3[C@@](O)(C(=O)OC)[C@H](C(=O)OC)[C@@]5(CC)C=CCN6CC[C@]43[C@H]65)C2)C1	-18%	-8%	x	-20%
